Experimental data published in PubChem BioAssay AID493248 (Broad Institute, 2011).
Among all 2,300 compounds or so, about 1,400 (61%) were called active. Inconclusive results (about 7%) are left out. How the calls were made is not given here. The set was probably picked from earlier hits. A selection follows. Measured potencies and affinities stand elsewhere.

target: FAD-linked sulfhydryl oxidase ALR (Homo sapiens) (UniProt P55789); assay: inhibitors of human ALR sulfhydryl oxidase, dose response, biochemical, H2O2 detection, luminescence, cherry-pick (AID 493248); details: purified ALR, DTT oxidation, H2O2 HRP-luminol luminescence; at 10 µM (top of the series)
Sequence (P55789 whole entry, looked up): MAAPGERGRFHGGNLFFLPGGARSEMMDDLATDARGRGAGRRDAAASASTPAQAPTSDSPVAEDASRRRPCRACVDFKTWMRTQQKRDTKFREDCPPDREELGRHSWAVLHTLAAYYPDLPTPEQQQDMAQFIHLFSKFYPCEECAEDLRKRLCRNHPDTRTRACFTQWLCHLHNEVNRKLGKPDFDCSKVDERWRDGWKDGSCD

SMILES	activity change, negative = inhibition
Cc1noc(NS(=O)(=O)c2ccc(NC(=O)CCN3C(=O)c4ccccc4C3=O)cc2)c1C	-21.6%
O=C(O)CCCC(=O)N1CCN(c2nc(-c3ccccc3)c3ccccc3n2)CC1	-0.988%
COc1ccc(N=C2C(=O)Nc3ccccc32)cc1	-24.8%
Cc1ccc(N(C(=O)c2cccs2)C2C=CS(=O)(=O)C2)cc1 (stereo not given)	-56.3%
COc1ccc(Nc2nccc(-c3cccc(N)c3)n2)cc1	-11.7%
CC1CCC2(CC1)NC(=S)N(c1ccccc1)N2 (stereo not given)	-28.1%
COC(=O)c1sccc1NC(=O)c1cc(C)on1	-8.04%
Cn1c(CNc2ccc(O)cc2)nc2ccccc21	-101%
Cc1nn(C)c(Nc2ccc(Br)cc2)c1Br	-46.2%
COc1ccc(N2CCN(c3ncccn3)CC2)cc1	-8.28%
COc1ccc(S(=O)(=O)N2CCC(C(=O)Nc3ccccc3N3CCCC3)CC2)cc1OC	-28.9%
COC(=O)c1c(NC(=O)CN2CCN(Cc3ccc4c(c3)OCO4)CC2)sc(C)c1C	-8.94%
Cc1ccccc1NC(=O)CNc1ccccc1N1CCCCC1	-89.6%
O=C(Nc1ccccc1N1CCCC1)c1cccc(F)c1	-3.33%
c1ccc2c(c1)CSc1ccccc1N2	-6.27%
CC1CN(C(=O)Nc2ccc3snnc3c2)c2ccccc21 (stereo not given)	-13.6%
CCCCCC(=O)N/N=C/c1ccc(N(C)C)cc1	-20.3%
CN(C)c1ccc(C=Nc2cnn(C)c2C(N)=O)cc1	-35.9%
O=C(CNC(=O)c1ccccc1Br)N/N=C/c1ccc(O)cc1	-106%
CN(C)c1ccc(/C=N/NC(=O)c2sccc2-n2cccc2)cc1	-99%
CCn1c(NC(=O)c2ccc(C)cc2)c2ccccc2nc1=O	-48.8%
O=Cc1c(Sc2ccccc2)nc2ccccn2c1=O	-18.4%
O=C1Oc2ccccc2C(=O)/C1=C\N1CCN(c2ccccc2)CC1	-15.7%
Cc1ccc(S(=O)(=O)Nc2c(O)ccc3ccccc23)cc1	13.8%
COc1ccc(OC)c(S(=O)(=O)Nc2cccc3c(O)cccc23)c1	31.7%

SMILES	activity change, negative = inhibition
COc1ccc(C=O)cc1CSc1ccccn1	-11.6%
COc1c(OC)c(O)c2c(=O)cc(-c3c(O)cccc3O)oc2c1OC	162%
Cc1nc(-c2ccc([N+](=O)[O-])cc2)c(-c2ccccc2)o1	29.9%
O=C(CC1C(=O)Nc2ccccc2N1CC(=O)N1CCCC1)Nc1ccc(Br)cc1 (stereo not given)	-30%
CCN(CC)c1ccc2oc(=O)c(C)nc2c1	88.3%
O=C(c1cc(C(=O)c2ccco2)cc(C(=O)c2ccco2)c1)c1ccco1	-7.08%
O=C(CCNc1cccc(Cl)c1)c1ccco1	-4.82%
COc1cc(NCCC(=O)c2cccs2)c(OC)cc1Cl	-89.7%
c1ccc2c3c([nH]c2c1)-c1[nH]ncc1CC3	-82.4%
NC(=O)NC1CCCc2c1[nH]c1ccc(Cl)cc21 (stereo not given)	-12.4%
COc1ccc(-c2csc(NC(=O)[C@H](C)N3C(=O)C4CC=CCC4C3=O)n2)cc1OC (stereo not given in full)	-58.5%
COc1cc(/C=C2\SC(=Nc3ccccc3OC)NC2=O)ccc1O	-53.3%
O=C(c1cccc(Cl)c1)C1CCCN(Cc2ccc(N3CCNC3=O)cc2)C1 (stereo not given)	-1.51%
CCC(=O)N1CCN=C1SCc1cccc(F)c1	-25.9%
O=C(CN1C(=O)CSC1=O)N1CCCC(Nc2ccc(F)cc2)C1 (stereo not given)	-78.4%
Cc1nc(N2CCN(C)CC2)c2cc(-c3ccccc3)sc2n1	-4.2%
COc1cc(C(=O)O)c2c(c1C)OC(=O)c1c(C)cc(O)c(C=O)c1O2	-39.1%
CNC(=O)c1csc(-c2ccc(C)cc2)n1	146%
CCNc1nc(NCC)nc(N(C)N)n1	-22.3%
Cc1cccc(NCc2ccc(N(C)C)cc2)n1	-5.45%
CC(C)n1c(NCc2cccs2)nc2ccccc21	-4.15%
COc1ccc(O)c(CNc2ccccc2F)c1	-6.08%
CC(=O)Nc1ccc(NCc2ccc(C)s2)cc1	-11.5%
CC(=O)Nc1ccc(-c2csc(NNC(=O)c3ccccc3)n2)cc1	7.25%
O=C(CN1C(=O)S/C(=C\C=C\c2ccccc2)C1=O)Nc1ccccc1C(=O)O	-58%

SMILES	activity change, negative = inhibition
COc1cc(C(=O)N/N=C/c2cccc(Oc3ccccc3)c2)ccc1O	-2.05%
CCN(CC)S(=O)(=O)c1ccc(C(=O)Nc2nnc(CSC)o2)cc1	-25.7%
Cc1[nH]n(C(N)=S)c(=O)c1N=Nc1cccc([N+](=O)[O-])c1C	-50.5%
Cc1cc(C(=O)Nc2nc3c(s2)CCCC3)no1	-50.2%
Cc1cc(C(=O)Nc2sc3c(c2C#N)CCCC3)no1	-53.9%
O=C(NCc1n[nH]c(=S)n1-c1ccc(Cl)c(Cl)c1)c1ccc(S(=O)(=O)N2CCCCC2)cc1	15%
COc1ccc(C(=O)c2ccc(N(C)C)cc2)c(OC)c1	-4.89%
CC(C)C(=O)n1nc(-c2cccnc2)nc1NCc1cccs1	-25.7%
C(=C\c1nc2ccccc2[nH]1)/c1ccccc1	-1.44%
O=c1[nH]ccc2c(O)cccc12	-103%
Nc1ccc2nc[nH]c2c1	-12.8%
CC(C)Cc1nc2ccc(N)cc2[nH]1	-1.73%
Nc1ccc(-c2nc3ccc([N+](=O)[O-])cc3[nH]2)cc1	31%
COc1ccc(N=C2C(=O)N3CCCc4cccc2c43)cc1	-15.6%
O=C(NCc1ccccc1Cl)C1CCCN(S(=O)(=O)c2cnc[nH]2)C1 (stereo not given)	20%
Cc1ccc(S(=O)(=O)N2CCCC(C(=O)O)C2)s1 (stereo not given)	5.85%
O=C(NCCc1ccccc1)C1CCCN(S(=O)(=O)c2cnc[nH]2)C1 (stereo not given)	6.71%
COc1cc(NC(=O)C2CCCN(S(=O)(=O)c3cnc[nH]3)C2)cc(OC)c1 (stereo not given)	-31%
N#Cc1c(N)c(C(=O)c2ccccc2)n2c1CCC2	-45.9%
N#Cc1c2n(c3c(=O)n(Cc4ccccc4)cnc13)CCCC2	18%
COc1ccc(C(=O)NCCNc2nc3ccc(C)cc3cc2C#N)cc1OC	3.56%
O=C(/C(=N/N=C/c1ccc(O)c(O)c1O)c1ccccc1)c1ccccc1	-31.1%
CN(C)c1ccc(/C=N/Nc2cccc(C(=O)O)c2)cc1	-23.9%
CCC(C)(C)n1nnnc1CN1CCc2ccccc21	23.2%
CC1CCN(CC(=O)N2c3ccccc3CCc3ccccc32)CC1	2.93%

SMILES	activity change, negative = inhibition
COc1ccc(NC(=O)CC2Nc3cccc4cccc(c34)NC2=O)cc1 (stereo not given)	-74.6%
CN(C)c1ccc(NC(=O)CC2NCCNC2=O)cc1 (stereo not given)	-99.5%
CC(C)Cn1c(N)c(C=O)c(=O)n(C)c1=O	-3.74%
CN(Cc1ccco1)C(=O)C(Cc1ccccc1)NS(=O)(=O)c1ccc2c(c1)CCC(=O)N2 (stereo not given)	-12%
CSc1ccc(/C=C2\C(=N)N3N=C(CC(=O)N4CCCCC4)SC3=NC2=O)cc1	-54.4%
N=C1/C(=C\c2ccc(Br)o2)C(=O)N=C2SC(CC(=O)N3CCCCC3)=NN12	-18.4%
CCc1ccc(CCC(=O)Nc2ccc(Cl)cc2)o1	-22.5%
CC(C)C(=O)NN(C(=O)C(C)C)c1nc2ccccc2s1	-76%
Cc1nc(-c2ccccc2)sc1-c1n[nH]c(=S)n1C	-47.5%
Cn1c(-c2sccc2OCc2ccccc2)n[nH]c1=S	-40.7%
COc1cc(CNc2cc(C)ccc2C)cc(OC)c1OC	-55.5%
Cc1ccc2cc3cc(C(=O)NCCCN4CCCC4=O)oc3nc2c1	-55.2%
Cc1nc(C)c(-c2csc(Nc3cccnc3)n2)s1	-15.7%
Cc1nc(C)c(-c2csc(Nc3ccc(O)cc3C)n2)s1	-3.91%
COc1cc(N)c(Cc2nccc3cc(OC)c(OC)cc23)cc1OC	5.91%
COc1cc(Sc2ccc(C)cc2)c(OC)cc1N	-74.8%
CC(/C=N/n1c(-c2ccc(C)cc2)n[nH]c1=S)=C\c1ccco1	-40.8%
Cc1cccc(/C=N/Nc2nncc3ccccc23)c1	-4.32%
CN1C(=O)CC(NNC(=O)c2ccc(Cl)cc2)C1=O (stereo not given)	-47.1%
O=C(N/N=C1/CCSC1)c1cc(Br)ccc1O	-17.6%
COc1ccc(Nc2ccccc2N)cc1	221%
O=c1[nH]nc(CNc2ccc(O)cc2)c2ccccc12	-103%
COc1ccc(NCCc2ccccn2)cc1	86.3%
S=c1[nH]cc(-c2ccccc2)n1-c1ccccc1Cl	-24.1%
C/C(=N\NC(=O)c1ccccc1O)C1C(=O)c2ccccc2C1=O	-23.9%

SMILES	activity change, negative = inhibition
Nc1ccccc1C(=O)NNc1c2ccccc2nc2ccccc12	-69.6%
CC(=O)Nc1ccc(NCN2C(=O)C3C4CCC(C4)C3C2=O)cc1 (stereo not given)	-86.6%
CCc1cc2c3c(c1)C(C)CC(C)(C)N3C(=O)/C2=C1\SC(=O)NC1=O (stereo not given)	-7.31%
C/C(=N\Nc1ccccn1)c1cccs1	-11.5%
COc1ccc2c(c1)N(C)/C(=C/c1cccc[n+]1C)S2	-53.1%
CCC(=O)Nc1cccc(-c2cnc3ccccc3n2)c1	3.89%
CN1CCN(c2ccc(NC(=O)c3ccc(Cl)cc3)cn2)CC1	-19.7%
COc1cc(OC)cc(C(=O)N2CCC(N3CCN(c4ccccc4)CC3)CC2)c1	-61.4%
CC(=O)NN1C(=O)/C(=C\c2ccc(O)cc2)SC1=S	-79.9%
O=C(C1CC1)N1CCN=C1SCc1ccc(Cl)cc1	-64.3%
O=C1c2ccccc2CSc2c(O)cccc21	-28.4%
CC(=O)Nc1ccc(S(=O)(=O)NNc2ccc([N+](=O)[O-])cc2)cc1	-103%
O=C(C1CC1)N1CCN=C1SCc1ccc(F)cc1	-51.5%
CN(C)/C=N/c1sc2c(c1C#N)CCC2	25.9%
COC(=O)c1ccc(NC(=O)c2ccc(C)cc2)o1	-4.94%
CN(C)c1ccc(/C=N/NC(=O)c2cccc(N3CCCC3=O)c2)cc1	-16.6%
CC(=O)Nc1cccc(N2CCCC2=O)c1	-18.2%
CCc1c(C)sc(NC(=O)c2cc(C)no2)c1C#N	-63.3%
COC(=O)c1ccc2[nH]c3c(c2c1)CC(C)CC3 (stereo not given)	-6.7%
Cc1nc2ccc(S(=O)(=O)N(C)CC(=O)NCc3ccc(N(C)C)cc3)cc2s1	-41.2%
CCN1C(=O)c2ccc(C(=O)Nc3ccc(O)cc3C)cc2C1=O	-50.1%
CCN(Cc1nc2ccccc2n1C)c1ccccc1	-11.5%
CCn1c(-c2ccc(N)cc2)nc2ccccc21	-17.3%
CN(Cc1nc2ccccc2n1C)c1ccccc1	-32.4%
CCn1c(CN(C)c2ccccc2)nc2ccccc21	-7.07%
